Calls of active or inactive are those of the source. The calls were made as follows: active = hit-call score of the fitted dose curve at least 0.9, where 1 is the maximum; inactive = score below 0.9.
The compounds below were run on flavin-containing dimethylaniline monooxygenases 3 (FMO3), FMO3 (gene 2328) (assay: LTEA_HepaRG_FMO3: Life Technologies and Expression Analysis (LTEA) Assay for flavin-containing dimethylaniline monooxygenases 3 (FMO3) using HepaRG (AID 2283453;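 as to AC50: FMO3 transcript by TaqMan qRT-PCR normalized to ACTB GAPDH and POLR2A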)). Conditions: mRNA level, 48 h; actives raise or lower the signal.
Method: LTEA_HepaRG is a cell based, multiplexed-readout assay that uses HepaRG, a human liver cell line, with measurements taken at 48 hours after chemical dosing on a 96-well plate.LTEA_HepaRG_FMO3 is one of 102 assay component(s) measured in the LTEA HepaRG cell culture assay. It is a marker of NR mediated metabolism.Data from the assay component LTEA_HepaRG_FMO3 was analyzed into 1 endpoint. This assay endpoint, LTEA_HepaRG_FMO3, was analyzed with bidirectional fitting relative to DMSO as the negative control and baseline of activity. Using a type of inducible reporter, measures of mRNA induction for gain or loss-of-signal activity can be used to understand regulation of transcription factor activity. To generalize the intended target to other relatable targets, this assay endpoint is annotated to the oxidoreductase intended target family, where the subfamily is […].
A total of 1060 chemcials from the ToxCast library were tested in eight-point concentration-response experiments. Cell culture and cytotoxicity assays were conducted at Thermo Fisher Scientific's Custom Services facility (Madison, WI). A single lot of human HepaRG cells (Thermo Fisher Scientific, Frederick, MD) was used for the cell culture experiments. 96-well format collagen type I coated plates of human HepaRG cells were prepared using established methods. Briefly, cryopreserved HepaRG cells were thawed, plated at a density of approximately 100,000 cells/well in HepaRG Thaw, Plate, and General Purpose media (HPRG770, Thermo Fisher Scientific), and incubated for 48 hours. 0.5% DMSO was selected as vehicle control to balance the requisite need of DMSO in HepaRG cultures to maintain differentiation (for example, baseline metabolism, proportions of hepatocytes vs. cholangiocytes), while enabling further hepatic receptor pathway activation (for example, PXR and CAR) in response to chemical exposure. 48 hours after plating, the culture medium was replaced with HepaRG Serum-Free Incudtion Media. Cells were exposed to each test chemical in duplicate and maintained in CO2 incubators for another 48 hours. Chemical plates were thawed to room temperature and 200x concentrations of treatment groups were prepared. 8-point conentration-reponse curves were made with the highest exposure at 100 uM, followed by half-log dilutions, all in 0.5% DMSO. Each test plate contained variouse controls, induction positive controls (1mM phenobarbital), cytotoxicity positive controls ([…] aflatoxin B1), vehicle controls (0.5% DMSO), and total lysis controls (0.5% DMSO). Cell morphology images were taken using an Essen IncuCyte FLR automated microscope, with six 96-well plates imaged in about 24 minutes. Images were captured and exported and JPEG files. Spent culture media was transfered to black-well plates for the LDH assay, and remaining media was sorted at -80 C for later use. Cells were treated with RLT buffer and frozen until shipped for gene expression analysis. Total RNA was isolated from the cell suspension in 75 uL of Buffer RLT (Qiagen, Germantown, MD 20874) by Quintiles/Expression Analysis (Durham, NC) using a custom isolation procedure. Total RNA from each plate well was transferred to a preamplification plate. Fluidigm's 96.96 Dynamic ArrayTM (Fluidigm, Amsterdam, the Netherlands) technology was used for gene expression analyses by quantitative reverse transcription polymerase chain reaction (qRT-PCR, performed by Quintiles/Expression Analysis, Durham, NC)89. Standard TaqManTM Assays (Applied Biosystems/ThermoFisher Scientific, Foster City, CA) were used to assess the expression of 93 genes selected based on their selectivity and sensitivity to important hepatic receptors known to be modulated by environmental chemicals; importance in human hepatocyte functionality; and hepatotoxicity. […]

outcome, inactive:
Oc1ccccc1
CCCCOC(=O)CC(CC(=O)OCCCC)(OC(C)=O)C(=O)OCCCC
O=C1CCC(C2CCCCC2)CC1
O=C1c2ccccc2C(=O)N1CCc1noc(-c2ccc(CN3CCCCCC3)s2)n1
CCCC(=O)OCCC(C)C
O=C(O)c1ccccc1C(=O)OCc1ccccc1
C[C@]12CC[C@@H]3c4ccc(O)cc4CC[C@H]3[C@@H]1CC[C@H]2O
COCC(C)OCC(C)OCC(C)O (stereo not given)
CC1=CC(=O)/C(=C(/C)O)C(=O)O1
CCO[Si](CCCNC(N)=O)(OCC)OCC
c1ccc2ccccc2c1
CO[C@H]1/C=C/O[C@@]2(C)Oc3c(C)c(O)c4c(O)c(c(/C=N/N5CCN(C)CC5)c(O)c4c3C2=O)NC(=O)/C(C)=C\C=C\[C@H](C)[C@H](O)[C@@H](C)[C@@H](O)[C@@H](C)[C@H](OC(C)=O)[C@@H]1C
CCOC(=O)O[C@H](C)OC(=O)c1ccc2c(c1)cc(C(=O)NC1CCN(C(C)C)CC1)n2Cc1cc(-c2ccc(Cl)s2)on1
CC[C@@H]1C[C@H](N(Cc2cc(C(F)(F)F)cc(C(F)(F)F)c2)C(C)=O)c2cc(C(F)(F)F)ccc2N1C(=O)OC(C)C
O=C(O)c1ccccc1-n1cc(C(=O)O)c(=O)c2cc(Nc3c(F)cc(F)cc3Cl)c(Cl)cc21
O=c1[nH]sc2ccccc12
O=C(OCCCCCCOC(=O)c1ccccc1)c1ccccc1
O=C(O)Cn1c(=O)n(Cc2ccc(Br)cc2F)c(=O)c2ccc(Cl)cc21
CCCCCCCCOc1ccc(C(=O)c2ccccc2)c(O)c1
Cc1ccc(C(C)C)cc1
Cc1ncc(CO)c(CO)c1O
COc1cccc([C@H](O)C2CCN(CCc3ccc(F)cc3)CC2)c1OC
Cc1cccc2ccccc12
CN1C(=O)CC[C@H]1c1cccnc1
CCCCCCCCCCCO
O=C=NCCCCCCN=C=O

AC50, active:
NCc1cccc(C2CCN(C(=O)c3ccc(C#Cc4ccccc4F)o3)CC2)c1 82.7 µM
COc1cc(C(=O)NC2CCN(C)CC2)ccc1Nc1ncc2c(n1)N(C1CCCC1)CC(F)(F)C(=O)N2C 12.6 µM
CC(=O)N1CCN(c2ccc(OC[C@H]3CO[C@](Cn4ccnc4)(c4ccc(Cl)cc4Cl)O3)cc2)CC1 11.8 µM
CN(C)c1ccc(C(=C2C=CC(=[N+](C)C)C=C2)c2ccc(N(C)C)cc2)cc1 4.03 µM
CC[C@H](NC(=O)c1cc(F)ccc1NS(=O)(=O)c1cccc2cccnc12)c1ccccc1 34 µM
Cc1cc2c(cc1C(F)(F)F)N(C(=O)Nc1ccc(Oc3cccnc3C)nc1)CC2 46 µM
CC(C)(C)c1cc(/C=C2\SC(N)=NC2=O)cc(C(C)(C)C)c1O 23.9 µM
CC/C(=C(/CC)c1ccc(O)cc1)c1ccc(O)cc1 92.4 µM
CCN(CC)C(=O)c1cc(S(=O)(=O)Cc2ccccc2)c(N2CCC(c3ccccc3)CC2)cc1N(CC)CCN(C)C 29.4 µM
O=C(O)Cc1cc(I)c(Oc2ccc(O)c(I)c2)c(I)c1 91.2 µM
CN1C(=O)N(c2ccccc2Br)Cc2cnc(Nc3ccc4c(c3)OCC(CO)O4)nc21 (stereo not given) 44.8 µM
Cc1cc(F)ccc1-c1cc(N2CC[C@@H](O)[C@H]2CO)ncc1N(C)C(=O)C(C)(C)c1cc(C(F)(F)F)cc(C(F)(F)F)c1 21.9 µM
CCCCCCCCCCCC[N+](C)(C)C 79.3 µM
CN(C[C@@H](CC[N+]12CCC(C3CCCCC3)(CC1)CC2)c1ccc(Cl)c(Cl)c1)C(=O)c1cc(C(F)(F)F)cc(C(F)(F)F)c1 50 µM

Reference: PubChem BioAssay (EPA / NIEHS)
